Data published in the OligoGym collection.

Legend:
Experiment in all cases: pooled miR-30 sensor sort-seq; sequence = guide strand
Conditions in all cases: shRNA
CDH2 = target: CDH2
CDK9 = target: CDK9
CDKL2 = target: CDKL2
CHCHD8 = target: CHCHD8
CHI3L1 = target: CHI3L1
CIR1 = target: CIR1
CIAPIN1 = target: CIAPIN1
CIRBP = target: CIRBP
CLDN16 = target: CLDN16
CNGB1 = target: CNGB1
CNN2 = target: CNN2
Note: reference of the scale not given here.

Q: Which sensor-assay potency score (higher = more potent) (CDH2) does the source give for TCACATTTGGTGATTCTCGGTC here?
A: 0.353

Q: For TACCAGAGTGTCACCACACGGT, which sensor-assay potency score (higher = more potent) (CDK9) is on record?
A: 0.18

Q: How did the sensor-assay potency score (higher = more potent) (CDKL2) turn out when TTTAAATAGTTTATAATCCTTA was run?
A: -0.355

Q: Which sensor-assay potency score (higher = more potent) (CDKL2) does the source give for TTCAACTAAGGAATCATCTTTT here?
A: 0.409

Q: With AAAACATTGCTCAACAGCCCAG as the sequence, how does the sensor-assay potency score (higher = more potent) (CDK9) read?
A: -1.38

Q: With TTTCTTTCTTCAACTAAGGAAT as the sequence, how does the sensor-assay potency score (higher = more potent) (CDKL2) read?
A: -1.1

Q: With TTTTCCATCAGCACCTTCTTCA as the sequence, how does the sensor-assay potency score (higher = more potent) (CDK9) read?
A: -0.28

Q: Which sensor-assay potency score (higher = more potent) (CDK9) does the source give for TCGAACACCAGGTATATACTAC here?
A: -0.813

Q: Which sensor-assay potency score (higher = more potent) (CDK9) does the source give for ATTCTCGTGTTTTAGAAGCTGA here?
A: 0.181

Q: Which sensor-assay potency score (higher = more potent) (CDK9) does the source give for TACTCGAACATGGACGTCAGGT here?
A: -0.285

Q: For TGAAGGATCTTGATCTCCCGCA, which sensor-assay potency score (higher = more potent) (CDK9) is on record?
A: -0.0916

Q: For TTCTTCAGAGCCACCTTCTGGC, which sensor-assay potency score (higher = more potent) (CDK9) is on record?
A: 0.0361

Q: Which sensor-assay potency score (higher = more potent) (CDK9) does the source give for TTGTCGATGAGGTCCAGTGCGT here?
A: -0.728

Q: Which sensor-assay potency score (higher = more potent) (CDKL2) does the source give for TACTTTTAACTGTAGTTCTTGG here?
A: -0.4

Q: AACTTGACCAAAACATTGCTCA was tested. Which sensor-assay potency score (higher = more potent) (CDK9) did it give?
A: -0.141

Q: How did the sensor-assay potency score (higher = more potent) (CDK9) turn out when TTTTAGAAGCTGAAGGATCTTG was run?
A: -0.461

Q: Which sensor-assay potency score (higher = more potent) (CDK9) does the source give for TATTTGGAAACTTCATCACAAA here?
A: -1.19

Q: How did the sensor-assay potency score (higher = more potent) (CDH2) turn out when TTGCTGCATATATCGATCTGGG was run?
A: -0.846

Q: TTGATCTCCCGCAAGGCTGTAA was tested. Which sensor-assay potency score (higher = more potent) (CDK9) did it give?
A: -0.379

Q: For TATTTCTTCAACTTCTGCTGAC, which sensor-assay potency score (higher = more potent) (CDH2) is on record?
A: 0.204

Q: With ATAACTGTAACAGACACGGTTG as the sequence, how does the sensor-assay potency score (higher = more potent) (CDH2) read?
A: -0.196

Q: Which sensor-assay potency score (higher = more potent) (CDH2) does the source give for TTTCTCTTAATAGTCACTGGAG here?
A: -0.274

Q: Which sensor-assay potency score (higher = more potent) (CDKL2) does the source give for TTTAACTGTAGTTCTTGGGAAA here?
A: -0.938

Q: For TTTTGTCTTTTACTTATCGTTT, which sensor-assay potency score (higher = more potent) (CDH2) is on record?
A: -0.959

Q: Which sensor-assay potency score (higher = more potent) (CDK9) does the source give for TTAGCAGCCTTCATGTCCCTAT here?
A: -0.0117

Q: With TTTCTGTGGATGTAGTAGAGGC as the sequence, how does the sensor-assay potency score (higher = more potent) (CDK9) read?
A: -0.227

Q: Which sensor-assay potency score (higher = more potent) (CDH2) does the source give for TTCATAGTCAAACACTAACAGG here?
A: -1.55

Q: How did the sensor-assay potency score (higher = more potent) (CDH2) turn out when TAGTCAAACACTAACAGGGAGT was run?
A: -0.885

Q: With TCTCGTATTTGGAAACTTCATC as the sequence, how does the sensor-assay potency score (higher = more potent) (CDK9) read?
A: -1.02

Q: How did the sensor-assay potency score (higher = more potent) (CDH2) turn out when TTATCTTTAAATTAAGCTGAGC was run?
A: -0.63

Q: With AAGTACTCGAACATGGACGTCA as the sequence, how does the sensor-assay potency score (higher = more potent) (CDK9) read?
A: 0.37

Q: For TATACTACCCTTGCAGCGGTTA, which sensor-assay potency score (higher = more potent) (CDK9) is on record?
A: -0.622

Q: TTGAACACCTCCCCGAAGGTGC was tested. Which sensor-assay potency score (higher = more potent) (CDK9) did it give?
A: -0.836

Q: For TATATACTACCCTTGCAGCGGT, which sensor-assay potency score (higher = more potent) (CDK9) is on record?
A: -0.627

Q: Which sensor-assay potency score (higher = more potent) (CHCHD8) does the source give for TTCTTGCCTCCTCTGCAGCTCC here?
A: -1.23

Q: TTGGAAAATCTTTGAGACCCAA was tested. Which sensor-assay potency score (higher = more potent) (CHI3L1) did it give?
A: -0.569

Q: With TTCAGGTACTGCACCTTGCTTT as the sequence, how does the sensor-assay potency score (higher = more potent) (CHI3L1) read?
A: -0.412

Q: Which sensor-assay potency score (higher = more potent) (CIR1) does the source give for TAGACTTGTCCTTCTCTTCAGA here?
A: -0.159

Q: Which sensor-assay potency score (higher = more potent) (CIAPIN1) does the source give for TGGTCTTTTGATACACAGCAGC here?
A: -1.52

Q: Which sensor-assay potency score (higher = more potent) (CIAPIN1) does the source give for TAACGCTTGAAGCTTATCCACC here?
A: -1.25

Q: Which sensor-assay potency score (higher = more potent) (CIRBP) does the source give for TACTTTGAGAAGACCTGCTCCA here?
A: 0.53

Q: For TAGTAGTCTCTGGAGCCTCCGT, which sensor-assay potency score (higher = more potent) (CIRBP) is on record?
A: -1.12

Q: TTAGATGCTGTCTTCACTTTGC was tested. Which sensor-assay potency score (higher = more potent) (CIAPIN1) did it give?
A: -0.0905

Q: With TCCGTACTTTGAGAAGACCTGC as the sequence, how does the sensor-assay potency score (higher = more potent) (CIRBP) read?
A: -0.634

Q: How did the sensor-assay potency score (higher = more potent) (CIAPIN1) turn out when TTGACTTCTCTTTTTCCAGTTC was run?
A: -0.361

Q: With TTTCGTTTCAGTGCAAACCCAC as the sequence, how does the sensor-assay potency score (higher = more potent) (CIR1) read?
A: -0.179

Q: Which sensor-assay potency score (higher = more potent) (CIRBP) does the source give for TATAGTAGTCTCTGGAGCCTCC here?
A: -0.259

Q: For TTTGTGTTTACTTCTGCTCTTC, which sensor-assay potency score (higher = more potent) (CIR1) is on record?
A: 0.203

Q: With TCTCAGAGTGAACAAATCCAGA as the sequence, how does the sensor-assay potency score (higher = more potent) (CIAPIN1) read?
A: -1.26

Q: With TATCATATGATATTTTCTGTTC as the sequence, how does the sensor-assay potency score (higher = more potent) (CIR1) read?
A: -0.717

Q: How did the sensor-assay potency score (higher = more potent) (CIRBP) turn out when TAACTGTCTCTGTAGGACCCGC was run?
A: -0.935

Q: Which sensor-assay potency score (higher = more potent) (CIR1) does the source give for TTTTCTTCTCCAGTCGATCTAA here?
A: -0.412

Q: TGTGATCTGAACAAACAGCAGG was tested. Which sensor-assay potency score (higher = more potent) (CIAPIN1) did it give?
A: -0.776

Q: TCGTCAATGTTCTCAAAGGTGA was tested. Which sensor-assay potency score (higher = more potent) (CIRBP) did it give?
A: -0.799

Q: Which sensor-assay potency score (higher = more potent) (CIRBP) does the source give for TTGGTGTCAAAACTCAGCCCTC here?
A: -0.687

Q: Which sensor-assay potency score (higher = more potent) (CIR1) does the source give for TACTGCTTTCTGAAGTCTCAGT here?
A: -0.586

Q: How did the sensor-assay potency score (higher = more potent) (CIRBP) turn out when TCAGAGATCTGTCCGTACTTTG was run?
A: -1.1

Q: Which sensor-assay potency score (higher = more potent) (CIRBP) does the source give for AACTGTCGTAACTGTCTCTGTA here?
A: 0.0143

Q: Which sensor-assay potency score (higher = more potent) (CIAPIN1) does the source give for TTCTTCAGGACACACTCCCTTC here?
A: -0.89

Q: How did the sensor-assay potency score (higher = more potent) (CIRBP) turn out when TCACTGTAGCCACCACTCTGAC was run?
A: -1.45

Q: Which sensor-assay potency score (higher = more potent) (CIR1) does the source give for TTCTTTAAGATATTGCTGCATC here?
A: -0.396

Q: Which sensor-assay potency score (higher = more potent) (CIAPIN1) does the source give for TTAACATAAATGACAACAGGAC here?
A: -0.72

Q: TGTCTTTCACAACCACCACTTC was tested. Which sensor-assay potency score (higher = more potent) (CIRBP) did it give?
A: -0.854

Q: TTTCACAACCACCACTTCAGAG was tested. Which sensor-assay potency score (higher = more potent) (CIRBP) did it give?
A: -0.729

Q: Which sensor-assay potency score (higher = more potent) (CIR1) does the source give for TCTCTTCTTAGACTTGTCCTTC here?
A: -0.0367

Q: For TTGTTCTTTAAGATATTGCTGC, which sensor-assay potency score (higher = more potent) (CIR1) is on record?
A: -0.164

Q: Which sensor-assay potency score (higher = more potent) (CIR1) does the source give for TTTATTGTTACTCTCACTCTCA here?
A: 0.426

Q: TTGTGAGCCACTTGACTCGTGT was tested. Which sensor-assay potency score (higher = more potent) (CIAPIN1) did it give?
A: -0.0962

Q: With TTCTCTTCTTAGACTTGTCCTT as the sequence, how does the sensor-assay potency score (higher = more potent) (CIR1) read?
A: -0.317

Q: With TTCAGAGATCTGTCCGTACTTT as the sequence, how does the sensor-assay potency score (higher = more potent) (CIRBP) read?
A: 0.15

Q: Which sensor-assay potency score (higher = more potent) (CIRBP) does the source give for ACTGTCGTAACTGTCTCTGTAG here?
A: -0.226

Q: How did the sensor-assay potency score (higher = more potent) (CIRBP) turn out when TGAGAAGACCTGCTCCAGCGAC was run?
A: -1.23

Q: Which sensor-assay potency score (higher = more potent) (CIRBP) does the source give for TAGCCACCACTCTGACTCCGGC here?
A: -0.921

Q: With TTGTTATCTACAGCTGTCTCTA as the sequence, how does the sensor-assay potency score (higher = more potent) (CIAPIN1) read?
A: -0.353

Q: For TAAGCTGCCTAGAAGAACCCAC, which sensor-assay potency score (higher = more potent) (CIAPIN1) is on record?
A: 0.616

Q: TTCTTCATGAAGCTTTCTCTTC was tested. Which sensor-assay potency score (higher = more potent) (CIR1) did it give?
A: -0.59

Q: With TGGAGTAAACTAACAACTCTGA as the sequence, how does the sensor-assay potency score (higher = more potent) (CIAPIN1) read?
A: -0.493

Q: Which sensor-assay potency score (higher = more potent) (CLDN16) does the source give for TTCTCTCAGGTCCAACATCTTT here?
A: -1.61

Q: For TTCTCTTCTTCATAAGCTGGAA, which sensor-assay potency score (higher = more potent) (CNGB1) is on record?
A: -0.514

Q: TTGGGGTCATATATCTGCCGGC was tested. Which sensor-assay potency score (higher = more potent) (CNN2) did it give?
A: -0.73

Q: How did the sensor-assay potency score (higher = more potent) (CNGB1) turn out when TTGTAGTTCACGTCGATGGCGA was run?
A: -0.201

Q: Which sensor-assay potency score (higher = more potent) (CNN2) does the source give for TAGCTGGTGCCAGTTCTGCATG here?
A: -1.58

Q: AATACTTCCTGAAACTTGCGGG was tested. Which sensor-assay potency score (higher = more potent) (CNN2) did it give?
A: 0.259

Q: TCATAGAGATGCCTTCTCGTGC was tested. Which sensor-assay potency score (higher = more potent) (CNN2) did it give?
A: -0.57
